Reference: PubChem BioAssay (NCATS)
Inconclusive results are not listed. Calls of active or inactive are those of the source. Calls come from the whole dose curve; as a rule, active = well fitted inhibition curve with a large enough effect; inconclusive = small, poorly fitted or top-dose-only effect; inactive = no such curve, though single readings can be large or run the other way.

What follows are molecules tested on Zika virus NS2B-NS3 protease (linked construct) (assay: Primary screen NINDS Rhodamine qHTS for Zika virus inhibitors (AID 1347160; note: nearly all actives have a fitted effect of over 55% in size)). Conditions: purified NS2B-NS3 protease, Rhodamine110 substrate fluorescence; series mostly up to 57.1 µM; activity change, negative = inhibition: at the top concentration.
In short: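 Aprotinin served as in-plate control. Conditions: 25 nM linked NS2B-NS3, pH 8.0 Tris buffer, titrated compounds, 15 min preincubation and 15 min reaction with 1.5 microM Rhod110 substrate at room temperature.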
% is set by controls: 0 for no effect and ±100 for the full control effect.

SMILES | activity change, negative = inhibition | outcome
C=C1CC23CC1(O)CCC2C1=CC2OC(=O)C(C)(C2O)C1C3C(=O)O (stereo unspecified) | 11.2% [at 33.1 µM] (inactive) | –
Nc1nonc1C(=Nc1ccc(F)c(Cl)c1)NO | – | inactive
COc1cc(C2OCC3C(c4ccc(OC5OC(CO)C(O)C(O)C5O)c(OC)c4)OCC23)ccc1O (stereo unspecified) | – | inactive [at 33.1 µM]
CO[C@H]1C=C2C(CC[C@H](O[C@@H]3O[C@H](CO)[C@@H](O)[C@@H](O)[C@H]3O)C2(C)C)[C@]2(C)CC[C@]3(C)C([C@H](C)C(O)C(C=C(C)C)O[C@@H]4O[C@H](CO)[C@@H](O)[C@@H](O)[C@H]4O)CC[C@@]3(C)C12 (stereo partly specified) | 21.6% [at 15.1 µM] (inactive) | –
CC1(C)C[C@H]2C3=CCC4[C@@]5(C)CC[C@H](O[C@H]6O[C@H](C(=O)O)[C@@H](O)[C@H](O)[C@H]6O[C@H]6O[C@H](CO)[C@@H](O)[C@H](O)[C@H]6O[C@@H]6O[C@H](CO)[C@@H](O)[C@H](O)[C@H]6O)[C@](C)(CO)C5CC[C@@]4(C)[C@]3(C)CC[C@@]2(C)[C@H](O[C@@H]2OC[C@H](O)[C@H](OC3O[C@H](CO)[C@@H](O)[C@H](O)[C@H]3O)[C@H]2O)[C@@H]1O (stereo partly specified) | -4.25% [at 10.7 µM] (inactive) | –
COC1=CC(=O)O[C@@H](/C=C/c2ccccc2)[C@@H]1O | -12.2% (inactive) | –
